# SMN2 splice enh – enhancers of SMN2 splice variant expression. AID 1458. Potency, µM (doses to about 46.1 µM), inactives show at the top dose activity change, positive = activation, usual class: activators. hit rate 2.8% among 210,000. HEK293 SMN2-luciferase splicing reporter, luminescence, 30-36 h; note: % of control where 0% means no effect; nearly all actives have a fitted effect of over 55% in size
#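 HEK293 cells carry an SMN2 minigene-luciferase reporter in which exon 7 inclusion puts luciferase in frame. Cells were seeded at 2000 cells/well, attached for 10-12 hours, then exposed to compounds for 30-36 hours at 37C before ONE-Glo luminescence.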
# NPC1 promoter act – activators of NPC1 promoter; AID 485313; Potency, µM (doses to about 9.22 µM), for the others: at the top dose activation, most hits filed as activators; hit rate 2.4% among 320,000; Huh7 NPC1 promoter luciferase reporter, 24 h; note: % of control where 0% means no effect; nearly all actives have a fitted effect of over 60% in size
#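 Huh7 reporter cells (NPC1 promoter driving luciferase) are dosed with compound for 24 h at 37 °C, 5% CO2; luciferase detection reagent is then added and luminescence measured after 10 min at ambient temperature.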
# ELG1 genotox – induces genotoxicity in HEK293T cells with luciferase-tagged ELG1. HEK293T ELG1-luciferase reporter, luminescence, 16 h. Potency, µM (highest dose often 46 µM), inactives show at the highest dose activity change, positive = activation, most hits filed as activators. hit rate 1.3% among 330,000; note: % of control where 0% means no effect; nearly all actives have a fitted effect of over 60% in size
#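 Cells (2,000/well) expressing the ELG1-luciferase fusion are dosed by pin tool and kept 16 hr at 37 °C, 5% CO2. Signal comes from ONE-Glo luciferase reagent after 30 min at room temperature.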
# FLuc counter – firefly luciferase modulation, counter-screen for miR-21 project. P08659. purified FLuc, Km substrates, luminescence inhibition. Potency, µM (highest dose often 57.5 µM), for the others: at the top dose activity change, negative = inhibition, usual class: inhibitors. hit rate 6.9% among 360,000. AID 588342;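 note: plate controls were vehicle for no effect and reference inhibitor for full effect; nearly all actives have a fitted effect of over 55% in size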
# Target sequence (P08659 whole entry, looked up): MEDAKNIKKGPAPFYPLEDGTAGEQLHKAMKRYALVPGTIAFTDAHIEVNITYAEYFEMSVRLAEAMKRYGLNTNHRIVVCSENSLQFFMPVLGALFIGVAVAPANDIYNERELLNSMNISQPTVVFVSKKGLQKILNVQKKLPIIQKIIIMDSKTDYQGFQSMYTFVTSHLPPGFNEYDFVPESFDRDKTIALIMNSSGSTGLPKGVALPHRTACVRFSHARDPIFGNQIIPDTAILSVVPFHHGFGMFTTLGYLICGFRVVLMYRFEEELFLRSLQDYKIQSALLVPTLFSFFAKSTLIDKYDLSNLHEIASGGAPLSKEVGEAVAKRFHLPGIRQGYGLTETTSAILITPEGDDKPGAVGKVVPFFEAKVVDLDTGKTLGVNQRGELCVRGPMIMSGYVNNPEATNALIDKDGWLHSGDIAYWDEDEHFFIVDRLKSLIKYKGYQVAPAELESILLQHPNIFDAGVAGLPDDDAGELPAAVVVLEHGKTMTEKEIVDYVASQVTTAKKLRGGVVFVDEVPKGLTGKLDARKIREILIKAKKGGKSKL
#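 Biochemical qHTS of compounds, final roughly 60 µM downward over six points, against 10 nM purified firefly luciferase using Km concentrations of substrates (10 uM D-luciferin, 10 uM ATP) in Tris acetate pH 7.5 buffer; luminescence output.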
# Rab9 promoter act – activators of Rab9 promoter; Huh7 Rab9 promoter-luciferase reporter, luminescence, 24 h; Potency, µM (highest dose often 9.22 µM), for inactives: at the top dose activation, negative = inhibition, hits mostly activators; hit rate 2.8% among 320,000; note: % of control where 0% means no effect; nearly all actives have a fitted effect of over 60% in size
#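 Huh7 cells stably carrying Rab9 promoter–luciferase reporter, plated 1500 cells/well, compound added after 2 h and incubated 24 h at 37 °C; luciferase luminescence then read after 10 min with detection reagent.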
# * hit, by the source's call; ? = inconclusive; / = not tested or not shown; [ ] = dose if it differs, or a comment. Sampled rows, rich in hits. Any-hit rate of the full collection: about 7.4%. Calls come from the whole dose curve; as a rule, active = well fitted curve in the direction sought with a large enough effect; inconclusive = small, poorly fitted or top-dose-only effect, or another doubt; inactive = no such curve, though single readings can be large; an effect the other way counts as inactive or inconclusive. Potency is the fitted concentration of half-maximal effect.
SMILES,SMN2 splice enh,NPC1 promoter act,ELG1 genotox,FLuc counter,Rab9 promoter act
C=CCOC(=O)N[C@H](C[N+](=O)[O-])c1ccccc1,-1%,/,/,/,/
CC(=O)Nc1ccc(CC(=O)NCCC(c2ccccc2)c2ccccc2)cc1,/,-3%,-29%,-1%,-5%
Cc1c(O)c2ccccc2oc1=O,/,-2%,1%,-5%,0%
Cc1ccc(-n2c(=O)c3oc4ccccc4c3n(CC(=O)Nc3ccccc3)c2=O)cc1C,/,/,/,-6%,/
COc1ccc(-c2cn3nc(C)c(C)nc3n2)cc1OC,/,?,5%,?,2.8µM*
COc1ccc(NC2=CC(=O)CC(c3ccccc3)C2)cc1 (stereo not given),-3%,1%,0%,-3%,-4%
Cc1ccc(OCC(=O)Nc2ccncc2)cc1,/,0%,5%,13µM*,0%
O=C(CC(c1ccco1)S(=O)(=O)c1ccccc1)c1ccc(F)cc1 (stereo not given),13%,0%,1%,19µM*,-1%
CN(CC(=O)Nc1ccccc1Br)C(=O)CNC(=O)c1ccc(Oc2ccccc2)cc1,/,18%,0%,15µM*,2%
CCOc1ccc(NS(=O)(=O)c2ccc3c(c2)CCCN3C(=O)C2CCC2)cc1,/,/,/,-11%,/
CN(C)c1cccc(-c2csc(N3CCC(C(N)=O)CC3)n2)c1,/,/,9%,/,/
O=C(c1cc(-c2cccc(Cl)c2)on1)N1CCN(c2ccc(F)cc2)CC1,/,-4%,22%,1%,-1%
COc1ccc(OC)c(CCNC(=O)C(C)n2c(C)c3cnn(-c4ccccc4)c(=O)c3c2C)c1 (stereo not given),-21%,/,/,1%,/
Cc1ccc(Cn2ccc(C3CC3)n2)cc1,?,?,24%,17µM*,?
c1ccc(CNc2ccc3ccccc3n2)nc1,?,2.2µM*,?,4.8µM*,?
Cc1ccccc1NC(=O)Nc1ccc2c(c1)CCC2,/,2.8µM*,?,2.4µM*,2.5µM*
CCCc1nnc(SCC(=O)Nc2nnc(CC)s2)n1CC1CCCO1 (stereo not given),/,-5%,-4%,3%,0%
C=CCn1c(C)cc(C(=O)CSc2nnc(NC(C)C)s2)c1C,10%,27%,1%,?,15%
CC(C)c1cc2cc3ccc(=O)oc3cc2o1,/,?,?,12µM*,?
CC(=O)C1CCCN(C(=O)c2ccc3nc(Cc4cccc(Cl)c4)oc3c2)C1 (stereo not given),/,3%,-3%,5%,3%
Cc1ccc(S(=O)(=O)c2nc(-c3ccco3)oc2SC(C)C)cc1,-9%,1%,2%,4%,0%
Cc1ccc(-c2nnc(CCC(=O)NCC3C4CC5CC(C4)CC3C5)o2)s1 (stereo not given),/,?,?,19µM*,2.5µM*
O=C(COC(=O)c1cnccn1)c1ccc2c(c1)CCCC2,6%,9%,-4%,4.8µM*,9%
COc1ccc(-c2[nH]c(-c3ccc(F)cc3)nc2SCC(=O)Nc2ccc(OC)c(OC)c2)cc1,3%,/,/,3%,/
O=C(O)CSc1nnc(-c2ccc3c(c2)OCO3)o1,-1%,-2%,1%,?,-3%
SMILES,SMN2 splice enh,NPC1 promoter act,ELG1 genotox,FLuc counter,Rab9 promoter act
O=C(CCSCc1ccccc1Cl)N1CCN(c2ccccn2)CC1,4%,?,4%,24µM*,?
O=C(Nc1ccccc1F)Nc1ccccc1F,13µM*,?,26%,15µM*,2.5µM*
Cc1ccc(S(=O)(=O)N2CCOCC2)cc1NC(=O)COc1ccc(-c2nnco2)cc1,-13%,-4%,-11%,-12%,0%
O=C(CCN1C(=O)/C(=C/c2ccc(F)cc2)SC1=S)Nc1cc([N+](=O)[O-])ccc1O,/,0%,-4%,12µM*,6%
COC(=O)c1c(NC(=O)c2ccc([N+](=O)[O-])o2)sc2c1CCN(C(C)C)C2,/,-22%,6%,-1%,-2%
O=C(Nc1ccc2oc(=O)c(C(=O)O)cc2c1)Oc1ccccc1,-14%[9.22 µM],/,/,/,/
O=S1(=O)[C@H]([C@H]2CC3c4ccccc4C2c2ccccc23)[C@@H](N2CCCCC2)[C@@H]1c1ccccc1,-21%[9.22 µM],/,/,/,/

# Source: PubChem (National Center for Advancing Translational Sciences (NCATS))
